Screens: PubChem BioAssay, National Center for Advancing Translational Sciences (NCATS)
Sampled rows, rich in hits. Any-hit rate of the full collection: about 7.5%.
B2AR arrestin: beta2AR (human) beta-arrestin recruitment activity. P07550. beta-arrestin recruitment to beta2AR, cell-based reporter. Potency, µM (top dose mostly 46.1 µM), for inactives: at the highest dose activation, most hits filed as activators. 330,000 tested, 0.02% active;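 also: potency is read from the fitted curve at half-maximal effect; 0% = DMSO controls and full agonism = EC100 isoproterenol or metaproterenol; nearly all actives have a fitted effect of over 65% in size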
ELG1 repair inh: inhibitors of ELG1-dependent DNA repair in HEK293T cells. HEK293T ELG1-luciferase reporter, luminescence, 16 h; DNA damage induced by 5-fluorouridine. Potency, µM (doses to about 46.1 µM), without a hit: at the highest dose activity change, negative = inhibition, hits mostly inhibitors. 330,000 tested, 2.3% active; also: potency is read from the fitted curve at half-maximal effect; nearly all actives have a fitted effect of over 55% in size
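Cells (2,000 per well) received 5-fluorouridine plus test compound or DMSO and were incubated 16 hr at 37 °C, 5% CO2. Luciferase activity was read by luminescence 30 min after ONE-Glo addition; signal suppression marked inhibition of damage-induced ELG1 function.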
TSHR antag: antagonists of human thyroid stimulating hormone receptor | activity change, negative = inhibition, % at 11.5 µM | P16473 | TSHR-expressing cells, TSH-stimulated cAMP HTRF, 2 h; active compounds read low | 330,000 tested, 0.2% active;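 active = activity change below a set negative limit, meaning inhibition stronger than a set level, cut at about -70% in these data; inconclusive = activity change between two set negative limits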
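Antagonism was scored as loss of TSH-driven cAMP in TSHR cells, stimulated with 4nM TSH (EC80) for 2 hours at 37 deg C and detected by homogeneous HTRF competition immunoassay.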
Gal4-VP16 FLuc: counter-screen for ROR gamma inhibitors: Gal4-VP16 reporter; AID 2546; Potency, µM (highest dose often 53.6 µM), inactives show at the top dose activity, negative = inhibition, usual class: inhibitors; 310,000 tested, 3.5% active; Drosophila S2 Gal4-VP16 UAS-luciferase, luminescence, 20 h;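 also: Gal4-VP16 expression switched on by copper sulfate through the metallothionein promoter; potency is read from the fitted curve at half-maximal effect; nearly all actives have a fitted effect of over 50% in size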
RORg inh: ROR gamma (mouse) transcription inhibition; P51450; Drosophila S2 Gal4-RORgamma UAS-luciferase reporter, 20 h; Potency, µM (series often up to 53.6 µM), for inactives: at the highest dose activity change, negative = inhibition, actives largely listed as inhibitors; 310,000 tested, 5.4% active; AID 2551; also: potency is read from the fitted curve at half-maximal effect; nearly all actives have a fitted effect of over 60% in size
Target sequence (P51450 whole entry, looked up, the tested form may be a part): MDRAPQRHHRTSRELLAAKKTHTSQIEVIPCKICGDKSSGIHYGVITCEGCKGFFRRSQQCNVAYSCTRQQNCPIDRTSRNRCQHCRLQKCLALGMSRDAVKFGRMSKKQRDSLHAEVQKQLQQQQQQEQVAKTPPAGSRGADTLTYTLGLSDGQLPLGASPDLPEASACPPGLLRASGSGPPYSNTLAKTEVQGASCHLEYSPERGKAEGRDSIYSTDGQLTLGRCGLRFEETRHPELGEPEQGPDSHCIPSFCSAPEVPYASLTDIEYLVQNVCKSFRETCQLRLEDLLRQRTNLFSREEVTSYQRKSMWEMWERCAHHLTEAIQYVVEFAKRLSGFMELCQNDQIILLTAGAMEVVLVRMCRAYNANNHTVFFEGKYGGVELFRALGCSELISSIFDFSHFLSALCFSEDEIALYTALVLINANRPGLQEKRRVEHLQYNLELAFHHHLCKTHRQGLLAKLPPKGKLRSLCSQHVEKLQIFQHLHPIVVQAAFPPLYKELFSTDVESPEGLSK
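ROR gamma transcriptional activity was tracked as Gal4-UAS luciferase output in stably transfected Drosophila Schneider cells, with compound added 1 hr before 700 uM copper sulfate induction and a 20 hr ambient-temperature incubation.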
* = called active by the depositor; ? = inconclusive; . = not tested or not shown; [ ] = dose if it differs, or a comment. Unless noted, calls follow the shape of the dose curve; as a rule, active = well fitted curve in the direction sought with a large enough effect; inconclusive = small, poorly fitted or top-dose-only effect, or another doubt; inactive = no such curve, though single readings can be large; an effect the other way counts as inactive or inconclusive. Unless noted, % is scaled to controls: 0 for no effect and ±100 for the full control effect.

SMILES | B2AR arrestin | ELG1 repair inh | TSHR antag | Gal4-VP16 FLuc | RORg inh
COc1ccc(/C=C/C(=O)Nc2ccc(N3CCOCC3)cc2)cc1 | 0.0% | 7.7% | 2.0 | -15.1% | -5.5%
COc1ccc(Br)cc1/C=N/N1C(=O)CSC1=S | -0.5% | -18.3% | 0.7 | -24.2% | 14.1µM*
CCOC(=O)c1ccc(NC(=S)NC(=O)C2CCCC2)cc1 | -0.7% | -2.7% | -21.5 | 7.08µM* | 7.08µM*
CCOC(=O)c1[nH]c2ccccc2c1NC(=S)Nc1cccc(C)c1 | 0.2% | ? | -8.5 | ? | ?
O=[N+]([O-])c1c(Nc2ccccc2O)cc(Cl)c2nonc12 | 0.3% | 25.9µM* | -76.5* | 2.82µM* | 3.55µM*
CC(C)(C)c1cc(NC(=O)CSc2nnc(NCc3ccccc3)s2)n(-c2ccccc2)n1 | 0.0% | 23.1µM* | 21.7 | ? | ?
COc1ccc(NC(=O)c2cc(-c3ccc(C)o3)nc3ccccc23)cc1OC | 0.0% | 14.6µM* | -5.9 | -1.6% | 15.8%
CCc1ccc2nc(NC(=O)c3cc(C)on3)sc2c1 | -0.2% | ? | -8.5 | ? | 5.62µM*
Cc1ccc[n+](/C(=C\C(=C=[N-])C#N)C(=O)c2ccc(Cl)cc2)c1 | -1.2% | 1.7% | -5.6 | ? | 17.8µM*
COc1ccccc1C1CCN(C(=O)c2ccc(C(C)(C)C)cc2)CC1 | 0.4% | ? | -6.3 | ? | 57.0%
C[C@H](NC(=O)c1nc[nH]c1C(=O)N[C@@H](Cc1ccccc1)C(=O)OCc1ccccc1)c1ccccc1 | 0.3% | -3.5% | -6.0 | 7.94µM* | 4.47µM*
COC(=O)c1ccc(NC(=O)[C@H](C)NC(N)=O)cc1 | -0.5% | 4.9% | 0.8 | 1.1% | 10.4%
CC1CCC2C(=O)N3CCCC3C(=O)N2C1c1ccc(Br)cc1 (centres undefined) | . | . | . | 4.2%[10 µM] | -0.7%[10 µM]
COc1cccc(NC(=O)c2ccc(S(=O)(=O)N3CCCC3)cc2)c1 | -0.1% | 2.2% | -14.0 | -10.7% | 22.8%
CN(c1ccccc1C(=O)N1CCN(c2cccc(Cl)c2)CC1)S(C)(=O)=O | 0.0% | -14.7% | -10.0 | 14.7% | 25.4%
O=C(Nc1ccccc1C(=O)N1CCN(c2cccc(Cl)c2)CC1)C1=CSCCO1 | -0.2% | ? | -132.3* | 0.3% | 19.4%
CC(C)(C)c1nnc(NC(=O)c2cccs2)s1 | -0.6% | ? | -17.3 | ? | 17.8µM*
O=C(NC(=S)Nc1cccc2ncccc12)c1cccs1 | 0.0% | -6.3% | -3.3 | -18.4% | 8.91µM*
COc1ccccc1NS(=O)(=O)c1cc(NC(=O)c2cccnc2)ccc1N1CCCCC1 | -0.4% | 18.3µM* | -15.1 | . | .
COCC(=O)N1CCC2(CCCN(C(=O)Nc3cccc(F)c3)C2)CC1 | . | . | . | 4.0% | 4.5%
COc1ccc(-c2cc(C)nc(SCC(=O)c3cccc([N+](=O)[O-])c3)n2)cc1 | -0.3% | 20.6µM* | -14.5 | -6.9% | 0.8%
CCN(CC(=O)Nc1c(F)cccc1F)C(=O)C1CCCN(C(=O)c2ccc(Cl)cc2)C1 (centres undefined) | -0.1% | 7.9% | 5.4 | 11.2µM* | 10µM*
O=C1NC(=Nc2ccccc2)SC1Cc1ccccc1 (centres undefined) | -0.2% | 0.9% | 54.1 | 0.0% | -11.6%
CCCCCC(=O)CC[C@@H]1[C@@H](C/C=C\CCCC(=O)O)[C@@H](O)C[C@H]1O | . | . | . | -15.2% | 1.6%
CCOc1ccc(Cl)cc1S(=O)(=O)N1CCC(C(=O)NCc2cccnc2)CC1 | -0.6% | 8.2% | 7.5 | -6.5% | 9.7%
SMILES | B2AR arrestin | ELG1 repair inh | TSHR antag | Gal4-VP16 FLuc | RORg inh
CC(=O)Nc1cccc(C(=O)N2CCN(Cc3ccccc3)CC2)c1 | -0.3% | -1.1% | 0.2 | -7.2% | -13.3%
COc1cc(NC(=O)c2cc3nc(-c4ccccc4)cc(-c4ccccc4)n3n2)cc(OC)c1OC | -0.1% | 10µM* | 1.4 | 0.4% | 13.5%
Cc1cc(C)n(-c2nc3ccccc3c(=O)n2OCC(=O)Nc2c(C)cccc2C)n1 | -0.9% | -10.0% | 2.3 | ? | 11.2µM*
Cc1cc2oc(=O)cc(CN3CCN(C/C=C/c4ccccc4)CC3)c2cc1O | -0.5% | ? | 22.0 | 35.5µM* | ?
O=C1/C(=C\c2ccc(O)cc2)SC(=S)N1Cc1ccccc1 | -0.1% | 3.1% | -14.1 | -12.1% | ?
COc1cccc(F)c1C(C[N+](=O)[O-])c1c(N)n(C)c(=O)n(C)c1=O (centres undefined) | -0.7% | 18.3µM* | -12.6 | 11.2µM* | 7.08µM*
Cc1ccc(NC(=S)NC(=O)c2sc3ccccc3c2Cl)c(C(=O)O)c1 | 0.0% | ? | -5.7 | ? | 7.08µM*
CC1CCN(S(=O)(=O)c2ccc3c(c2)N(CC(=O)NCCCN2C(C)CCCC2C)C(=O)CO3)CC1 (centres undefined) | 0.1% | 13.5% | 13.0 | 2.0% | -11.0%
COc1cc(S(=O)(=O)N2CCOCC2)ccc1NC(=O)COC(=O)/C=C/c1cc(OC)c(OC)c(OC)c1 | 0.0% | 0.2% | -14.5 | . | .
Cc1cc(/C=N/NC(=O)c2cccc(F)c2)c(C)n1-c1ccccc1 | 0.2% | ? | -6.1 | 12.6µM* | 5.62µM*
O=C(COn1nnc2ccc(C(F)(F)F)cc21)Nc1nnc(-c2ccccc2)o1 | 0.1% | 1.2% | 3.3 | 4.47µM* | 7.08µM*
CC(C)(C)c1ccccc1NC(=S)NCc1ccccc1 | -0.2% | ? | -1.4 | ? | 5.8%
CCOc1ccc(S(=O)(=O)NN=C(C)c2cccnc2)cc1 | -0.8% | -0.6% | 11.5 | . | .
COc1ccc(C(=O)NNC2CC(=O)N(Cc3ccccc3)C2=O)cc1OC (centres undefined) | -0.8% | 6.6% | -7.3 | -10.6% | 1.8%
Fc1ccc2[nH]c3c(N4CCN(c5ccccc5)CC4)ncnc3c2c1 | -0.1% | 7.31µM* | -88.6* | . | 3.7%[0.365 µM]
O=S(=O)(c1ccccc1)N1CCC2(CCN(Cc3nccs3)CC2)CC1 | . | . | . | -2.9% | -8.2%
COc1cccc(CC(NC(C)=O)C(=O)NC2CCN(S(=O)(=O)c3ccc(C)cc3)CC2)c1OC (centres undefined) | 0.1% | 6.4% | -1.9 | -1.1% | 34.1%
CC(C)(C)NC(=S)NNC(=O)c1cccc(Br)c1 | 6.31µM* | 2.4% | 4.6 | ? | 4.47µM*
O=C(Nc1cccc(C(F)(F)F)c1)Oc1ccc(Cl)c2cccnc12 | ? | ? | -34.9 | 1µM* | 0.501µM*
CC(=O)O[C@H]1C[C@H]2CC[C@@H]3[C@H]4C[C@@H]([N+]5(C)CCCCC5)[C@@H](OC(C)=O)[C@]4(C)CC[C@@H]3[C@@]2(C)C[C@@H]1[N+]1(C)CCCCC1 | . | . | . | 0.3% | 11.4%
Cc1ccc(C(=O)NC(=S)Nc2ccc(NC(=O)c3cccc(Cl)c3)cc2)cc1 | -1.2% | 15.3% | 2.3 | 10µM* | ?
COc1ccc(-c2cc(-c3ccccc3)nc(-c3ccc4c(c3)NC(=O)CO4)c2)cc1 | -0.6% | 23.1µM* | 15.2 | -9.2% | -9.0%
c1ccc(-c2cc(NCCN3CCCCC3)c3ccccc3n2)cc1 | -1.0% | ? | 6.5 | -16.1% | -14.5%
